The supplement of paper PMC11732987, “Enantioselective OTUD7B fragment discovery through chemoproteomics screening and high-throughput optimisation” (Communications Chemistry, 2025)

Experiments:
Test in all cases: log2 ratio of Biotin-Ahx-Ub-VS probe labelling (fragment/DMSO); higher = less target engagement (more negative = stronger competition), active = hit call of the paper (q ≤ 0.05, log2 ratio ≤ -1)
Conditions in all cases: compound concentration: 200 uM; treatment time: 3 h
OTUD6B = biological target: T1, OTUD6B (UniProt Q8N6M0)
T1 sequence (whole entry): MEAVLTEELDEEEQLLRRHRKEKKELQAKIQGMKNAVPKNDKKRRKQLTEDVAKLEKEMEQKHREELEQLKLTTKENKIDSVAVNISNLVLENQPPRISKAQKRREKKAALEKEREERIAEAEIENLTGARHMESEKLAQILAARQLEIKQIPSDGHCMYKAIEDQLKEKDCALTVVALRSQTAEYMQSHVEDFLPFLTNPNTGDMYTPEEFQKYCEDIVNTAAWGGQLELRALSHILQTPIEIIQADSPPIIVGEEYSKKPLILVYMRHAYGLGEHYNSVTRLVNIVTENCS
Outline: (§1)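 HEK293T lysate, 495 µg per sample in Tris/CHAPS/IGEPAL buffer with protease inhibitors, was treated in triplicate with fragment at 200 µM or vehicle for 3 h and then with Biotin-Ahx-Ub-VS at 0.5 µM final for 1 h. Labelled DUBs were NeutrAvidin-enriched, digested with LysC and trypsin, and run by diaPASEF LC-MS/MS. Spectronaut label-free quantities were global-median-normalised, and values are average log2 fragment/vehicle ratios by unpaired t-test on proteins with ≥2 unique peptides.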

OTUD7B = biological target: T2, OTUD7B (UniProt Q6GQQ9)
T2 sequence (whole entry): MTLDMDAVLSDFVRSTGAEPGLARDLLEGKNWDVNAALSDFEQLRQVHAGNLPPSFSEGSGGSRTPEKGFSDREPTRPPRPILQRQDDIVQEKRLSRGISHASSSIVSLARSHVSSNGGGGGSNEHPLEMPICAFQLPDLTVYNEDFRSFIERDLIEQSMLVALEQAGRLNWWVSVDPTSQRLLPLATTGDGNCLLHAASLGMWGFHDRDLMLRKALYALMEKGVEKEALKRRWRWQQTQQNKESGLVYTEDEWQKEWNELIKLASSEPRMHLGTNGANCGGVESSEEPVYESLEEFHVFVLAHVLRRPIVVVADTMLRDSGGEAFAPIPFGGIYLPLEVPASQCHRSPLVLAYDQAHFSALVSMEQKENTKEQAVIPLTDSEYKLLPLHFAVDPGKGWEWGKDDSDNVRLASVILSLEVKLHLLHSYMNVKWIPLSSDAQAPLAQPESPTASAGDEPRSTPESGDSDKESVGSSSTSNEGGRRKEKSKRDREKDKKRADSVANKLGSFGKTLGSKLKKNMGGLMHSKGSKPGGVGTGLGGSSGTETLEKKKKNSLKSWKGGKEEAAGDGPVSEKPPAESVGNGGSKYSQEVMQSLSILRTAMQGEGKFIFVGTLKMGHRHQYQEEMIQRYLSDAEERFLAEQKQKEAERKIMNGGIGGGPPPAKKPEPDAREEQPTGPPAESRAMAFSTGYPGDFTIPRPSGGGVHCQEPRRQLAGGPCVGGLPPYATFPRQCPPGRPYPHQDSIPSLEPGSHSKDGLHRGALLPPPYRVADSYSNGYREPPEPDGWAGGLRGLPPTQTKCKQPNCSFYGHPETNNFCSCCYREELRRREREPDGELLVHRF
Outline: as §1

PRPF8 = PRPF8 (UniProt Q6P2Q9)
Outline: as §1

PSMD7 = biological target: T3, PSMD7 (UniProt P51665)
T3 sequence (whole entry): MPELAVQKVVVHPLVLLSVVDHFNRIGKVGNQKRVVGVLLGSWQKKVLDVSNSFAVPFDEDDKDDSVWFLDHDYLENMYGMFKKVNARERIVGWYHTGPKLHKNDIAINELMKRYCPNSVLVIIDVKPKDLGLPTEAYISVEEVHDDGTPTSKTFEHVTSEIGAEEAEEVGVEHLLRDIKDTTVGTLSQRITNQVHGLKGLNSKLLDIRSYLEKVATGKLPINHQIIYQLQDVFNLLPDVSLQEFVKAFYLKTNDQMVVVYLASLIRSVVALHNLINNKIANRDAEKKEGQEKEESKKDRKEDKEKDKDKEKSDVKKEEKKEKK
Outline: as §1

UCHL1 = UCHL1 (UniProt P09936)
Outline: as §1

UCHL3 = biological target: T4, UCHL3 (UniProt P15374)
T4 sequence (whole entry): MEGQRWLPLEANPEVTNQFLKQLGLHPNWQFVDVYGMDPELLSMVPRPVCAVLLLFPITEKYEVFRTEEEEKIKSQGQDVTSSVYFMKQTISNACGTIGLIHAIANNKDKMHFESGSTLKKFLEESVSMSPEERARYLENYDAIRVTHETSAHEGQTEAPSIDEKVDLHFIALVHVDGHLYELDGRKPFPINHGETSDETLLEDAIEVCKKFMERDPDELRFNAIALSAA
Outline: as §1

UCHL5 = biological target: T5, UCHL5 (UniProt Q9Y5K5)
T5 sequence (whole entry): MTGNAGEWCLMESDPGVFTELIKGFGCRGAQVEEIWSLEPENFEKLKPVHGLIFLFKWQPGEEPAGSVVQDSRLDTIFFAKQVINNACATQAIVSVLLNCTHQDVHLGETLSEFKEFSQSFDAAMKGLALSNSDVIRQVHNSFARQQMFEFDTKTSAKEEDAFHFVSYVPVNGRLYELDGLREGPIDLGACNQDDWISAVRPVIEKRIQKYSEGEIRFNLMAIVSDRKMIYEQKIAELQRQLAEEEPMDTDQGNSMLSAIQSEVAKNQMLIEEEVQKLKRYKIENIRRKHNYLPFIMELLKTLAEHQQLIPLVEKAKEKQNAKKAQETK
Outline: as §1

USP10 = USP10 (UniProt Q14694)
Outline: as §1

USP15 = biological target: T6, USP15 (UniProt Q9Y4E8)
T6 sequence (whole entry): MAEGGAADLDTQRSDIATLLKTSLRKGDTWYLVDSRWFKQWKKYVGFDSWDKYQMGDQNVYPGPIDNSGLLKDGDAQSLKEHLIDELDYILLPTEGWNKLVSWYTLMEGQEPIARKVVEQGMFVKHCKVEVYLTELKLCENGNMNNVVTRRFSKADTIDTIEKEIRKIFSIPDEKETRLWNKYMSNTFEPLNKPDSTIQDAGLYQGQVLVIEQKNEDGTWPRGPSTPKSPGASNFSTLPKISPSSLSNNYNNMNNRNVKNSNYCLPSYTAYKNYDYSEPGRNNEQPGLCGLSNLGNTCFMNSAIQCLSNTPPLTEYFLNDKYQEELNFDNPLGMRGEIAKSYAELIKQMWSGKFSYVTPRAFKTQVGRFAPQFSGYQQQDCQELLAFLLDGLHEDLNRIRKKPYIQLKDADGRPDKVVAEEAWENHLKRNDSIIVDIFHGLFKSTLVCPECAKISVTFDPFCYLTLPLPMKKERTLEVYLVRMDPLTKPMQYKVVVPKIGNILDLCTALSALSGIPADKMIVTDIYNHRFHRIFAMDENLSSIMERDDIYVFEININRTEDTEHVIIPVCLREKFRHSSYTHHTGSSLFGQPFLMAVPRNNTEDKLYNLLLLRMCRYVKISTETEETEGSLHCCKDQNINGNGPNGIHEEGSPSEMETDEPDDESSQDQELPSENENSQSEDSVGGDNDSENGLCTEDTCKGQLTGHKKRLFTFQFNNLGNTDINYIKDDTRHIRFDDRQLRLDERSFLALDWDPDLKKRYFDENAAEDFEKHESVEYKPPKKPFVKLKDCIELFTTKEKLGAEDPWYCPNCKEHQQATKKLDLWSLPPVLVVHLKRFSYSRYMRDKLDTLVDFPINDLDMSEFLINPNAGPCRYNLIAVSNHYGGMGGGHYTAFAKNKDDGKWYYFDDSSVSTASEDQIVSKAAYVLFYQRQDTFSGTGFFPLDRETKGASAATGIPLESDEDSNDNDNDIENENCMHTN
Outline: as §1

USP16 = USP16 (UniProt Q9Y5T5)
Outline: as §1

Measured: log2 ratio of Biotin-Ahx-Ub-VS probe labelling

USP10, sequence (Q14694 whole entry): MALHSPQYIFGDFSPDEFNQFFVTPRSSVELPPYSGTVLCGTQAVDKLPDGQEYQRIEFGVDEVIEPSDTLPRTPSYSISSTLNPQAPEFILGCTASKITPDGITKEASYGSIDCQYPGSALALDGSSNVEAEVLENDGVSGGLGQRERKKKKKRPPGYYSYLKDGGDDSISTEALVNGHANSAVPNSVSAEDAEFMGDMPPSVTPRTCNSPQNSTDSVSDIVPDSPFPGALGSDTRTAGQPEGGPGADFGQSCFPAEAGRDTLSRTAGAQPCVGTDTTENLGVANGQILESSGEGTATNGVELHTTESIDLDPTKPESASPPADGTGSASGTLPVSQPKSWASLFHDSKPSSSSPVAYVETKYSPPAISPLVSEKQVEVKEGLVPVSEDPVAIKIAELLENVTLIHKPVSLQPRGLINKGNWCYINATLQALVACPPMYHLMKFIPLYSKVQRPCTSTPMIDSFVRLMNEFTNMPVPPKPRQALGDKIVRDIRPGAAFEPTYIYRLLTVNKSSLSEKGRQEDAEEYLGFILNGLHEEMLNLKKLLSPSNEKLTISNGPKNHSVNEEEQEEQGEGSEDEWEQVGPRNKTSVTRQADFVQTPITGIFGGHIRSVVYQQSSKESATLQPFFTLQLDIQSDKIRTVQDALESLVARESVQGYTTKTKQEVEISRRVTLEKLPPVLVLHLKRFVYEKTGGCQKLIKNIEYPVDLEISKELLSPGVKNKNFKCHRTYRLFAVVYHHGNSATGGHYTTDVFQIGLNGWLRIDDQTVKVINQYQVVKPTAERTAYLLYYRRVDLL
UCHL1, sequence (P09936 whole entry, looked up): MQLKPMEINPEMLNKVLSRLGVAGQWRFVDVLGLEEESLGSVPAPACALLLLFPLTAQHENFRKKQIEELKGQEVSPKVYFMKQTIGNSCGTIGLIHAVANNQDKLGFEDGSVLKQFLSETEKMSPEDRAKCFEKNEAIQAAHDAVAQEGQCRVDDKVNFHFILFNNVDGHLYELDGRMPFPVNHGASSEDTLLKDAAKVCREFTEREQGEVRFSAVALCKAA
USP16, sequence (Q9Y5T5 whole entry, looked up): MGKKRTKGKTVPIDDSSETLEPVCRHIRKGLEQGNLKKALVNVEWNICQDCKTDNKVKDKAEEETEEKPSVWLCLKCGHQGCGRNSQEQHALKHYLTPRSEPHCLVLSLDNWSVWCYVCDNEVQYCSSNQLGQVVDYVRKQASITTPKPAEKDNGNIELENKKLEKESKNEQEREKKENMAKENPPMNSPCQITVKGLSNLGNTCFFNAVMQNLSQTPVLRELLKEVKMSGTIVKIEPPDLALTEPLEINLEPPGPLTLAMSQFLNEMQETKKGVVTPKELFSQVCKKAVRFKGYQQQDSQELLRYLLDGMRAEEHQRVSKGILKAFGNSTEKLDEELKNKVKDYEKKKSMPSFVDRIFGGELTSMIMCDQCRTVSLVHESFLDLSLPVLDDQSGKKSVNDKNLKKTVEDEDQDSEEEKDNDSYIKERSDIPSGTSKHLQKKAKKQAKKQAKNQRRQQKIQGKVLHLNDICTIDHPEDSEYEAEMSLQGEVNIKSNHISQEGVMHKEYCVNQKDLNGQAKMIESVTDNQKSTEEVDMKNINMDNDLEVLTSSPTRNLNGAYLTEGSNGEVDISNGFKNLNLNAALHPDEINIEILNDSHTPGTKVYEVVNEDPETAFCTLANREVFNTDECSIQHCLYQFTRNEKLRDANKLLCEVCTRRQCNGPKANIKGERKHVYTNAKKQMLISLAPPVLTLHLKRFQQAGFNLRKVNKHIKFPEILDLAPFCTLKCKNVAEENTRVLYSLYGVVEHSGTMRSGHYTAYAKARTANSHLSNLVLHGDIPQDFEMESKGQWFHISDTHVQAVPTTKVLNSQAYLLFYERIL

Cc1nnc(C(NC(=O)CCl)c2ccccc2)n1C (stereo not given)
inactive: OTUD6B 0.622 | OTUD7B 0.355 | PRPF8 -0.283 | PSMD7 0.357 | UCHL1 0.102 | UCHL3 0.364 | UCHL5 0.534 | USP10 0.157 | USP15 0.629 | USP16 -0.384
